Sampled rows, rich in hits. Any-hit rate of the full collection: about 4.6%.
D1 agonist: Allosteric Agonists of the Human D1 Dopamine Receptor: qHTS | activation, % at 2 µM | 360,000 tested, 1% active | AID 504660, 2011 | D(1A) dopamine receptor (Homo sapiens), P21728 | HEK293 T-REx D1 cells, calcium flux, agonist mode
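Agonism was scored from calcium flux recorded over 180 s (1 read/s) after pintool compound addition, following a 10-cycle baseline. Cells were inducible force-coupled HEK293 TREx D1, plated overnight at 30 C and loaded with no-wash calcium dye.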
TRHR ag: qHTS for Small Molecule Agonists and Allosteric Enhancers of Human TRH Receptor: Primary Screen for Agonists; TRHR cells, calcium flux fluo-8, FDSS agonist mode; 360,000 tested, 0.18% active; activation, % at 2 µM
Target sequence (P34981 whole entry, looked up): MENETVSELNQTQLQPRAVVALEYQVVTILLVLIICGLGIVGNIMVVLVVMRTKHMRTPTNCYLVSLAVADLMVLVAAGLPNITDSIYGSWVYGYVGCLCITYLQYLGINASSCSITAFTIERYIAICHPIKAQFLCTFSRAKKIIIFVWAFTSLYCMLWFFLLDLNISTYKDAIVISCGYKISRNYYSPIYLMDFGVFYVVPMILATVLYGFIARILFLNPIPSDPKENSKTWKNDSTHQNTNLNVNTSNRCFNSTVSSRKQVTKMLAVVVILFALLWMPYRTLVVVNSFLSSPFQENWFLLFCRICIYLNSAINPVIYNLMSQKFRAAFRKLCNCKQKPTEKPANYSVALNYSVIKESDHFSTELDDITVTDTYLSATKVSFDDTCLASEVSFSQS
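Steps: seed TRHR cells overnight; add fluo-8 no-wash Ca dye, RT 30 min–1.5 h; record 10 s baseline; pin-transfer compounds; monitor fluorescence 1 cycle/s for the agonist window. Calcium increases flag candidate agonists.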
D1 PAM: Potentiators of Human D1 Dopamine Receptor: qHTS; D(1A) dopamine receptor (Homo sapiens), P21728; HEK293 TREx D1 cells, calcium flux, dopamine EC20 potentiation; potentiation, % at 10 µM; 360,000 tested, 0.036% active; AID 504651, 2011; in the data active = potentiation above about 30%
TRHR PAM: qHTS for Small Molecule Agonists and Allosteric Enhancers of Human TRH Receptor: Primary Screen for Enhancers; Thyrotropin-releasing hormone receptor (Homo sapiens), P34981; TRHR cells, fluo-8 calcium fluorescence, EC20 TRH enhancement; enhancement, % at 2 µM; 360,000 tested, 0.66% active; AID 493056, 2011; in the data active = enhancement above about 30%
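TRHR-expressing cells loaded with fluo-8 calcium dye were read kinetically (ex 480/em 530) during compound addition, then stimulated with an EC20 of TRH (10 nM final). Enhancement of the Gq-mediated intracellular calcium response was scored.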
D1 antagonist: Antagonist of Human D 1 Dopamine Receptor: qHTS; activity change, negative = inhibition, % at 10 µM; D(1A) dopamine receptor (Homo sapiens), P21728; AID 504652, 2011; HEK293 TREx D1 cells, calcium flux, dopamine EC80; stronger effect = lower value; 360,000 tested, 3.2% active; in the data active = activity change below about -30%
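Allosteric or orthosteric antagonism assessed as attenuation of the calcium response to EC80 dopamine, added 180 s after compound, in induced HEK293 Trex D1 cells loaded with no-wash calcium dye.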
Of the large screens only hits and unclear results are named; the others gave an inactive call; ! = not active in a repeat. Rule as the data show it, unless noted: active = activation above about 30%; inactive = the rest.

CC1(OC(=O)CCc2ccccc2)C(=O)C=C2C=C(c3ccc(C#N)cc3)N(c3ccccc3)C=C2C1=O (stereo not given)	D1 antagonist -36.8
Cc1ccc(OCCNCc2ccccc2)c(C)c1	none
CSc1cccc(NC(N)=O)c1	none
COc1ccc(Br)cc1C1C(C(=O)Nc2ccc(C)cc2C)=C(C)Nc2ncnn21 (stereo not given)	none
CCc1cccc(C)c1NS(=O)(=O)c1ccc(-n2cccn2)cc1	D1 antagonist -47
CSc1nc(-c2ccco2)cc(C(F)(F)F)c1C#N	none
O=C(Cc1csc(Nc2nc(=S)[nH]c3ccccc23)n1)NCc1ccc(Cl)cc1	D1 antagonist -97
Cc1c(C(=O)Nc2cccc(F)c2)sc2nc(-c3cc4ccccc4oc3=O)[nH]c(=O)c12	D1 antagonist -36
O=C(NC1CCN(Cc2ccccc2)CC1)c1cccc(OC(F)F)c1	D1 antagonist -33
O=C(O)c1cc2c(s1)-c1ccccc1OC2	none
CO[C@H]1C[C@@H]2CC[C@@H](C)[C@@](O)(O2)C(=O)C(=O)N2CCCC[C@H]2C(=O)O[C@H]([C@H](C)C[C@@H]2CC[C@@H](O)[C@H](OC)C2)CC(=O)[C@H](C)C=C(C)[C@@H](O)[C@@H](OC)C(=O)[C@H](C)C[C@H](C)C=CC=CC=C1C	none
COc1ccc(COC(=O)c2c(C)nn(-c3ccccc3)c2Cl)cc1	D1 antagonist -37
Cc1cn2c(=O)cc(COc3ccc(NC(=O)COc4ccccc4)cc3)nc2s1	none
COCCCNC(=O)CSc1nc(-c2ccc(OC)cc2)[nH]c1-c1ccc(OC)cc1	none
COc1ccc(CNC(=O)Cn2ncc3c(=O)oc4ccccc4c32)c(OC)c1	none
CCc1ccccc1NC(=S)N(Cc1cccc(C)c1)c1cccnc1	none
O=C(COCc1cc(-c2ccc3c(c2)OCO3)on1)Nc1cc(C(F)(F)F)ccc1Cl	D1 agonist 33
CCOc1ccccc1CNS(=O)(=O)c1ccc2c(c1)CCCN2C(C)=O	D1 antagonist -50
C#CCOCCOCCOCCNc1nc(N2CCN(C(=O)CCCCCCCCCCNC(=O)[C@@H](CCSC)n3cc(CCO)nn3)CC2)nc(N2CCN(C(=O)CCCCCCCCCCNC(=O)[C@H](CO)n3cc(CCCCCN)nn3)CC2)n1	D1 antagonist -39.5
CCCN(CCC)CCNC(=O)Cn1cnc2sc(C)c(S(=O)(=O)N3CCN(c4ccccc4OC)CC3)c2c1=O	none
Cc1cccc(Nc2ncc(NC(=O)c3cccc(F)c3)c(Nc3cccc(C)c3)n2)c1	none
CCOc1ncccc1C(=O)OCC(=O)NCCc1ccccc1	TRHR PAM 31
CN(c1ccc(C(=O)N2CCCCCC2)cc1)S(=O)(=O)c1ccc(Cl)cc1	D1 antagonist -38
COc1ccc(CN2CC(C(=O)NCCc3ccccc3)CC2=O)cc1 (stereo not given)	none
Cc1cc2c(s1)c1cnn(Cc3c(F)ccc(Cl)c3F)c(=O)c1n2C	none
COc1cccc(-c2nc(NCc3ccccc3)c3ccccc3n2)c1O	none
COC(=O)CN1C(=S)N(c2ccc(OC)cc2)C(=O)/C1=C/c1ccc(N2CCOCC2)cc1	D1 agonist 33.1 (no result: D1 antagonist)
Cc1ccc(NC(=S)NC2CC3CCCC(C2)N3Cc2cccs2)cc1 (stereo not given)	D1 antagonist -86.8
O=C(NCCC1=CCCCC1)c1ccc(Cl)cc1	D1 antagonist -41.2
O=C(CN1C(=O)NC2(CCCCC2)C1=O)Oc1ccc2c(C(F)(F)F)cc(=O)oc2c1	D1 agonist 51
C#CCOCCOCCOCCNc1nc(N2CCN(C(=O)Cn3cc(CCCCN)nn3)CC2)nc(N2CCN(C(=O)Cn3cc(CC(C)O)nn3)CC2)n1 (stereo not given)	D1 antagonist -32
Nc1nc(CSc2ccc(Cl)cc2)nc(N2CCCCC2)n1	none
CCn1c(CNC(=O)c2ccc(OC)cc2)nnc1SCC(=O)Nc1cc(C)ccc1C	none
COc1ccccc1CNC(=O)C1CCN(S(=O)(=O)Cc2ccccc2)CC1	none
Cc1cccc(N2CCN(C(=O)c3cc4ccc5cccnc5c4[nH]3)CC2C)c1 (stereo not given)	none
Cc1ccc(NC(=O)c2ccccc2OCC(=O)Nc2ccccc2F)cc1S(=O)(=O)N(C)C	D1 antagonist -38
CCOC(=O)COc1ccc(/C=C2/C(=O)NN(c3ccc(F)cc3)C2=O)cc1OC	TRHR PAM 38
Cc1cc(C)cc(NC(=O)CSCc2cc(=O)c3ccc(C)c(C)c3[nH]2)c1	none

Screening results: PubChem, National Center for Advancing Translational Sciences (NCATS)
